A selection: hits, their analogues and other compounds. The true share with any hit is near 13%.
HCV inhibitor – qHTS Assay for Inhibitors of Hepatitis C Virus (HCV). Huh7.5.1 HCVcc-Cre infection, luciferase reporter, 44 h. Potency, µM (titrated, usually from 41.8 µM), for inactives: top-dose activity change, negative = inhibition, usual class: inhibitors. 340,000 compounds, 3.4% hits. AID 651820, 2012; also: potency is read from the fitted curve at half-maximal effect
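Whole-lifecycle infectious HCVcc-Cre system; cells 1,000/well, compound then virus (~0.5 moi) added 4 h after plating, 44 h culture. Luciferase read 15 sec following 15 min substrate incubation, room temp.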
Pf growth 96h – Primary qHTS for delayed death inhibitors of the malarial parasite plastid, 96 hour incubation | AID 504834, 2011 | P. falciparum luciferase reporter growth, 96 h | 320,000 compounds, 6.9% hits | Potency, µM (highest dose often 28.7 µM), for the others: at the highest dose activity change, negative = inhibition, usual class: inhibitors; also: potency is read from the fitted curve at half-maximal effect
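P. falciparum expressing integrated firefly luciferase grown in erythrocytes (2% hematocrit, 0.05% parasitemia final) with compounds for 96 hours at 37 C, 5% CO2. Growth inhibition read as loss of luminescence after adding luciferase detection reagent.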
HCMV inh – qHTS Assay for inhibitors of the human cytomegalovirus (HCMV); activity change, negative = inhibition, % at 57.5 µM; AID 1259415, 2018; HFF cells, HCMV-luciferase reporter, 72 h; hits give low values; 410,000 compounds, 4.5% hits; in the data active = activity change below about -60%; inconclusive = no clear call, values can overlap the other calls; inactive = above about -39%
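After 16 h attachment at 37C, HFF cells received test compound and HCMV-luciferase (1 PFU/cell); reporter luminescence read 72 h later, data normalized against buffer-only and known inhibitor Salinomycin.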
Pf growth 48h – Primary qHTS for delayed death inhibitors of the malarial parasite plastid, 48 hour incubation; P. falciparum luciferase growth in erythrocytes, 48 h; Potency, µM (doses to about 28.7 µM), for the others: at the highest dose activity change, negative = inhibition, most hits filed as inhibitors; 310,000 compounds, 5.9% hits; AID 504832, 2011; also: potency is read from the fitted curve at half-maximal effect
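Luciferase-expressing P. falciparum in infected erythrocytes (2% hematocrit, 0.1% parasitemia final) in RPMI 1640/0.5% Albumax were exposed to compound for 48 hours at 37 C, 5% CO2; growth read as luminescence.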
* hit, by the source's call; u = inconclusive; x = not tested or not shown; [ ] = dose if it differs, or a comment. Unless noted, calls follow the shape of the dose curve; as a rule, active = well fitted inhibition curve with a large enough effect; inconclusive = small, poorly fitted or top-dose-only effect, or another doubt; inactive = no such curve, though single readings can be large or run the other way. % is scaled to controls: 0 for no effect and ±100 for the full control effect.

SMILES	HCV inhibitor	Pf growth 96h	HCMV inh	Pf growth 48h
Cc1c(Nc2c3c(c(C#N)c4nc5ccccc5n24)CCC3)c(=O)n(-c2ccccc2)n1C	x	13%	x	-2%
CC(=O)Nc1nc(-c2ccc3c(c2)OCO3)cs1	-25%	128%	70	204%
O=C(Nc1ccccc1F)N1CC(=O)N2[C@H](CO)[C@@H](c3ccc(Br)cc3)[C@@H]2C1	x	x	1	x
COC(=O)[C@@]1(Cc2ccc(F)cc2)[C@H]2c3cc(C(=O)N(C)C)n(CCN4CCOCC4)c3C[C@H]2CN1C(=O)c1ccccc1	x	x	-20	x
Cc1c(C#N)c2ccccc2n1CC(=O)O	20%	-29%	5	5%
CCCCCCOC(=O)c1cccnc1	x	-11%	x	-3%
CC(C)C[C@H](NC(=O)c1[nH]cnc1C(=O)N[C@@H](Cc1ccccc1)C(=O)OC(C)(C)C)C(=O)OCc1ccccc1	11%	95%	1	u
Cc1onc(-c2ccccc2Cl)c1C(=O)NC1CCS(=O)(=O)C1 (configuration not stated)	14%	12µM*	-6	x
Fc1ccccc1Cn1cc(C(=S)N2CCOCC2)c2ccccc21	-21%	-18%	-24	-23%
COc1ccc(OC)c(NC(=O)COCc2cc(-c3ccco3)on2)c1	x	x	0	x
CCc1nc(SCC#N)c(C#N)cc1C	x	21%	x	0%
O=C(CCCc1nc(-c2ccc(Cl)cc2)no1)NC1CCCC1	u	4.7µM*	-84*	-20%
CCCN(CCC)C(=O)CSc1nnc2cc(C)c3ccccc3n12	x	x	0	x
CC(C)Nc1nc(NC(C)C)nc(N(C)C(N)=O)n1	-7%	12µM*	51	20%
CCOc1cc(/C=N/NC(=O)c2cc(C)n(-c3ccc(F)cc3)c2C)ccc1O	u	-27%	-11	0%
Cc1cc(C)cc(-n2ccnc(NCc3ccc(F)cc3)c2=O)c1	x	x	3	x
COC(=O)c1sc(NC(=O)c2ccc(Cn3cc(Cl)cn3)o2)c(C#N)c1C	-3%	23%	-106*	-2%
CC1CCN(S(=O)(=O)c2ccc3c(c2)oc(=O)n3CC(=O)NC(C)c2ccccc2)CC1 (configuration not stated)	x	x	-34	x
Cc1ccc(-c2nc(S(=O)(=O)c3ccccc3)c(SCC(=O)NCC3CCCO3)o2)cc1 (configuration not stated)	u	u	-60*	u
C/C(=N\NC(=O)C12CCC(C)(C(=O)O1)C2(C)C)c1ccccc1O (configuration not stated)	u	u	-103*	u
CCOc1ccc(Oc2ccccc2NS(=O)(=O)c2ccc(CCC(=O)O)cc2)cc1	-15%	-16%	-64*	4%
COc1ccc(CNS(=O)(=O)c2cc(Br)cc3c2N(C(C)=O)C(C)C3)cc1 (configuration not stated)	19%	4.1µM*	-39	-8%
COc1ccc(OC)c(C(C(=O)NC2CCCCC2)N(C(=O)c2snc(C(N)=O)c2N)c2ccccc2OC)c1 (configuration not stated)	0%	0%	-61*	2.6µM*
Cc1[nH]c(C)c(Cl)c(=O)c1Cl	x	3.4µM*	x	6µM*
O=c1cc(CSc2nnc(COc3cccc4ccccc34)o2)c2ccccc2[nH]1	3%	12µM*	0	79%
SMILES	HCV inhibitor	Pf growth 96h	HCMV inh	Pf growth 48h
COC(=O)C1=CN(C(C)C)C=C(C(=O)OC)C1c1cc2c(cc1Br)OCO2	-12%	3.7µM*	-18	u
O=C(Nc1ccccc1C(=O)N1CCCCCC1)c1ccc(F)cc1	11%	u	-102*	-9%
COc1ccccc1CNC(=O)CCC1N=C2c3ccccc3N=C(SCC(=O)Nc3ccc(F)cc3)N2C1=O (configuration not stated)	x	x	16	x
O=S(=O)(c1cccc(Br)c1)N1CCN(c2ccnc3cc(Cl)ccc23)CC1	u	1.9µM*	u	3.7µM*
CCCCNC(=O)c1nc(-c2cccs2)oc1-c1ccc(Cl)cc1	x	x	16	x
CC(C)C[C@H](NC(=O)c1[nH]cnc1C(=O)N[C@@H](Cc1ccccc1)C(=O)OC(C)(C)C)C(=O)OC(C)(C)C	u	u	-89*	9.3µM*
CCc1ccc2oc(C(=O)Nc3c(C)n(C)n(-c4ccccc4)c3=O)cc(=O)c2c1	x	x	-23	x
Cc1ccc(-c2nc(C#N)c(NCc3ccco3)o2)cc1	-26%	12µM*	78	84%
O=C(O)Cc1csc(-c2ccccc2)n1	-8%	-13%[1.15 µM]	-63*	-28%
O=C(c1cccc(OC2CCN(Cc3cccc(OCCO)c3)CC2)c1)N1CCCC1	x	8.3µM*	-3	-24%
COC(=O)CCn1cnc2onc(-c3cc(F)cc(F)c3)c2c1=O	x	x	0	x
C[C@@H]1COc2cccc(N3CCC[C@H]3CO)c2S(=O)(=O)N1	x	x	17	x
COc1ccc(Cl)cc1NC(=O)CN1CCN(S(=O)(=O)N2CCOCC2)CC1	-22%	9%	-33	-26%
CCOC(=O)C1CCN(C(=O)c2ccc3c(c2)N=C(CC)c2cc(C)ccc2S3)CC1	x	x	-9	x
COC(=O)[C@@]1(Cc2ccc(OC)cc2)[C@H]2c3cc(C(=O)N(C)C)n(C[C@H](O)CO)c3C[C@H]2CN1C(=O)c1ccccc1	3%[8.37 µM]	8.3µM*	16	u
CC[C@H]1NC(=O)c2cc(S(N)(=O)=O)c(Cl)cc2N1	x	-23%[12.8 µM]	x	-16%[12.8 µM]
COc1ccc(C(=O)N2CCCC2(C#N)c2ccccc2)cc1[N+](=O)[O-] (configuration not stated)	14µM*	u	69	x
Cc1ccc(N2C(=O)CSC23C(=O)N(CC(=O)NCCc2ccccc2)c2ccccc23)cc1 (configuration not stated)	x	x	14	x
CNc1nc(-c2ccc3c(c2)CCN3C(=O)c2cccc(F)c2)cs1	11µM*	-38%	-10	-4%
Cc1ccc2cc3cc(C(=O)NCCCN4CCCCCC4)oc3nc2c1	u	u	27	u
CCOC(=O)c1ccc(NC(=O)CCn2c(=O)c3cccn3c3ccccc32)cc1	x	x	-13	x
CC(=O)Nc1ccc2c(c1)Cc1c(F)cccc1-2	10µM*	x	7	x
CCCCC(CCC(=O)O)(C(=O)OCC)c1csc(Nc2ccc(C)cc2)n1 (configuration not stated)	-18%	4.7µM*	u	-1%
CCc1cc2c(=O)n(Cc3ccco3)c(SCC(=O)NCC3CCCO3)nc2s1 (configuration not stated)	10µM*	2%	u	u
